# TDP1 inh: TDP1 (human) enzyme inhibition. Q9NUW8. recombinant TDP1, AlphaScreen DNA substrate cleavage. actives 0.28% (n = 350,000). Potency, µM (series often up to 130 µM), without a hit: top-dose activity change, negative = inhibition, most hits filed as inhibitors; further: potency means the concentration at half of the fitted maximal effect; nearly all actives have a fitted effect of over 40% in size
# Target sequence (Q9NUW8 whole entry, looked up): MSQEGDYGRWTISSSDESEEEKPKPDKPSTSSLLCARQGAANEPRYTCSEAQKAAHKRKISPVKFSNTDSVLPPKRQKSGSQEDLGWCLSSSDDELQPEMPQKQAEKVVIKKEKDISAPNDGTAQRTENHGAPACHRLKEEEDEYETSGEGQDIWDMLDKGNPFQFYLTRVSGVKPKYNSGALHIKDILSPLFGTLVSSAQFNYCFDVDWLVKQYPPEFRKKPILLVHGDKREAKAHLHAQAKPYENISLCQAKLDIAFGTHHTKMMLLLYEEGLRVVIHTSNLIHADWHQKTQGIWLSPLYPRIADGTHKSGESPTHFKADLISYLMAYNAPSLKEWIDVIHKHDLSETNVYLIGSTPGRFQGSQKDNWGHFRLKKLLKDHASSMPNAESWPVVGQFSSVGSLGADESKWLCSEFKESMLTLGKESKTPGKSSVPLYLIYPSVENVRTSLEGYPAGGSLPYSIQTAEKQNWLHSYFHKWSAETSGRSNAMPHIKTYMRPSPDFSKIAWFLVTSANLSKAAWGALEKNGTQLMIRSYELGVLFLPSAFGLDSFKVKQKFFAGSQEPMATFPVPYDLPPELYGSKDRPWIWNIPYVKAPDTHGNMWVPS
#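 Recombinant E. coli-expressed Tdp1 (1 nM) preincubated with compound 15 min at RT, then 5'-biotin/3'-phosphotyrosine-FITC DNA substrate (15 nM) added for 5 min. AlphaScreen beads (10 ug/ml) added, 10 min RT; tyrosine-FITC cleavage read as signal loss.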
# IL1B secr inh: inflammasome signaling inhibition, IL-1 beta readout | THP-1 LPS/ATP IL-1B secretion, AlphaLISA, 16 h; hits give low values | actives 4.7% (n = 360,000) | activity change, % at 57.5 µM; in the data active means activity change below about -50%; inconclusive means mostly about -30% to -49%
#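 THP-1 cells pretreated 1 hr with compounds (up to 57.5 uM final), then stimulated with LPS (250 ng/mL final) plus ATP (1.25 mM final); secreted IL-1B measured by AlphaLISA after 16 hr, decreased signal indicating inhibition.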
# TDP1 cell noCPT: qHTS for Inhibitors of human tyrosyl-DNA phosphodiesterase 1 (TDP1): qHTS in cells in absence of CPT | DT40 Tdp1-/- hTDP1 cells, no CPT, ATP luminescence, 48 h | Potency, µM (top dose mostly 46.2 µM), for the others: at the top dose activity change, negative = growth inhibition, most hits filed as inhibitors | actives 15% (n = 420,000); further: potency means the concentration at half of the fitted maximal effect; nearly all actives have a fitted effect of over 55% in size
#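 Luminescent ATP content (CellTiter-Glo) served as the growth readout. Knockout chicken DT40 cells expressing human TDP1 were exposed to compounds without camptothecin for a minimum 48 hr at 37 °C.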
# ELG1 repair inh: ELG1-dependent DNA repair inhibition. actives 2.3% (n = 330,000). HEK293T ELG1-luciferase reporter, luminescence, 16 h; DNA damage induced by 5-fluorouridine. Potency, µM (doses to about 46.1 µM), for inactives: top-dose activity change, negative = inhibition, usual class: inhibitors; further: potency means the concentration at half of the fitted maximal effect; nearly all actives have a fitted effect of over 55% in size
#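 Quantitative HTS, concentration-response format. 2,000 cells/well co-treated with 5-fluorouridine and compound, 16 hr in 5% CO2 at 37 °C; ONE-Glo luminescence read after 30 min.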
# Giardia kill: kills Giardia lamblia; Giardia lamblia trophozoite viability; activity change, % at 7.66 µM, hits read low; actives 0.15% (n = 340,000); in the data active means activity change below about -80%; inconclusive means between about -30% and that limit;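 further: parasites exposed to compound for two days anaerobically before the ATP read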
#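 Each well holds 100 Giardia trophozoites and compound. After two days (48 hrs) at 37 deg C in anaerobic conditions, ATP is quantified by luminescence.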
# DT40 TDP1 CPT: growth inhibition of DT40 Tdp1-/-;hTDP1 cells with camptothecin (screen for TDP1 inhibitors); chicken DT40 Tdp1-/-;hTDP1 cells + 20 nM CPT, ATP luminescence, 48 h; Potency, µM (doses to about 46.2 µM), inactives show at the highest dose activity change, negative = growth inhibition, most hits filed as inhibitors; actives 12% (n = 420,000); further: potency means the concentration at half of the fitted maximal effect; nearly all actives have a fitted effect of over 55% in size
#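 Cell growth measured by CellTiter-Glo luminescence after a minimum 48 h, 37 C compound exposure with 20 nM CPT in Tdp1-knockout DT40 cells stably expressing hTDP1, seeded 400/well; qHTS titration format.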
# * = called active by the depositor; i = inactive; ? = inconclusive; . = no result given. Shown are actives, neighbours in structure and some others; about 19% of the full set was active somewhere. Unless noted, the call rests on the fitted dose curve; in most records, active means well fitted curve in the direction sought with a large enough effect; inconclusive means small, poorly fitted or top-dose-only effect, or another doubt; inactive means no such curve, though single readings can be large; an effect the other way counts as inactive or inconclusive. On the % scale 0 is the no-effect control and ±100 the full control effect.
SMILES,TDP1 inh,IL1B secr inh,TDP1 cell noCPT,ELG1 repair inh,Giardia kill,DT40 TDP1 CPT
COc1ccc(N2CCN(C3CCCN(C(=O)CSC)C3)CC2)cc1 (stereo unspecified),.,58,4%,-2%,-4,-18%
CCOc1ccc(Nc2nc(N)nc(CCl)n2)cc1,12%,-96*,5.8µM*,?,-2,2.1µM*
CC(=O)NCCNC(=O)c1cccc(NS(=O)(=O)c2ccc3c(c2)OCCO3)c1,-4%,34,-4%,18%,-3,18%
O=C(Cc1ccc(Br)cc1)Nc1cccc(S(=O)(=O)N2CCCCC2)c1,.,-6,15µM*,.,.,?
CC(C)c1ccc(-n2cnn(-c3ncccc3[N+](=O)[O-])c2=O)cc1,-5%,35,?,?,-1,2%
C/C(=N/NC(=O)c1cc(-c2ccc(Br)s2)[nH]n1)c1ccco1,5%,-69*,?,-14%,0,-17%
CC(C)C(NC(=O)CNC(=O)OC(C)(C)C)C(=O)NCc1ccc(Cl)cc1 (stereo unspecified),0%,-11,10%,-1%,-5,14%
O=C(NCc1ccc(F)c(F)c1)C1Cc2c(-c3ccc4c(c3)OCO4)ccnc2O1 (stereo unspecified),.,0,2.9µM*,.,.,2.3µM*
NC(=O)C1(C(N)=O)OC1c1ccc(Cl)c(Cl)c1 (stereo unspecified),.,-9,7%,1%,-3,0%
Cc1ccc(C2(C)CC(C)(C)N(C(=O)CSc3nnc(C)s3)c3ccccc32)cc1 (stereo unspecified),5%,-85*,16µM*,1%,4,21µM*
CN(CC(O)COc1ccccc1F)C1CCCCC1 (stereo unspecified),-5%,12,-3%,1%,-8,0%
COC(=O)c1c(-c2cccs2)csc1NC(=O)c1cccc(Cl)c1,?,.,-27%,.,.,?
Cc1ccnc(NC(=O)c2ccc([N+](=O)[O-])s2)c1,5%,-11,?,?,?,16µM*
CCOc1cc(N2CCOCC2)c(OCC)cc1NC(=O)c1ccc(C)cc1,1%,6,9.2µM*,?,-5,?
CCCCCCCCCCCCCCCC[N+](C)(C)CCl,.,-92*,2.3µM*,.,-10,1.8µM*
COc1ccc(COc2cccc(C=O)c2)cc1,.,14,4.6µM*,?,-17,3.7µM*
O=C(C1CCN(S(=O)(=O)c2cccc3nonc23)CC1)N1CCN(c2ccccc2F)CC1,1%,.,?,.,.,?
Cc1cc(O)c(CN2CCN(c3ccccc3)CC2)c2oc(=O)cc(C)c12,3%,.,-9%,.,.,16%
CCOc1ccc(-n2nc(CO)c(C(=O)NCC(c3ccccc3)c3ccccc3)n2)cc1,0%,.,-2%,.,.,-6%
C[C@H](NC(=O)c1nc[nH]c1C(=O)N1CCN(c2ccccc2)CC1)C(=O)OC(C)(C)C,2%,14,-15%,13%,7,-4%
Cc1cccc(CN2CCN([C@H]3CS(=O)(=O)N[C@@H]3COCc3ccccc3)CC2)c1,.,14,16µM*,.,.,18µM*
O=C(Nc1cc(C(F)(F)F)ccc1Cl)C(O)Cc1ccccc1 (stereo unspecified),-6%,.,.,.,.,.
COc1cccc(Nc2ncnc3ccccc23)c1,1%,-3,?,?,2,?
Cc1ccc(C(=O)NC(=S)NNC(=O)c2ccccc2[N+](=O)[O-])cc1,10%,0,?,2%,7,21µM*
OCc1ccccc1-c1cccc2nccn12,.,0,?,.,.,?
SMILES,TDP1 inh,IL1B secr inh,TDP1 cell noCPT,ELG1 repair inh,Giardia kill,DT40 TDP1 CPT
COc1ccccc1/C=N/NC(=O)c1cc2c(ccc3ccccc32)o1,3%,-9,?,-7%,14,16µM*
CCc1nnc(NC(=O)CCC(=O)N2CCN(Cc3ccc(C)cc3C)CC2)s1,6%,33,18µM*,-2%,-17,?
CN(C)S(=O)(=O)c1cccc(-c2nn(-c3ccccc3)cc2/C=C2\SC(=S)NC2=O)c1,5%,-5,?,23µM*,-12,?
CCOC(=O)C1CCC(CN(Cc2ccccc2)S(=O)(=O)c2ccc(Br)cc2)CC1 (stereo unspecified),-3%,.,?,.,.,?
CCOc1ccc(N(CC(=O)Nc2ccc(F)c(F)c2)S(=O)(=O)c2c(C)noc2C)cc1,0%,-15,?,-8%,-11,?
COc1ccc(CN(C(=O)c2cc3ccccc3oc2=O)C2CCS(=O)(=O)C2)cc1OC (stereo unspecified),-1%,-6,-13%,?,-8,1%
C=CCc1ccccc1OCCn1nnc2ccccc21,.,50,23µM*,-12%,52,?
Cc1cnc(/C=C/c2ccc(N(C)C)cc2)cn1,.,.,2.8µM*,.,.,3.2µM*
Cc1ccc(C)c(CN2C(=O)CSc3ccc(C(=O)NCc4ccccc4)cc32)c1,-1%,.,16µM*,.,.,10µM*
CCCN1CNc2c(c(=O)[nH]c(=S)n2Cc2ccc(OC)c(OC)c2)C1,0%,.,-10%,.,-18,-5%
COc1cccc(C2c3c(ncn(-c4ccc(C(C)(C)C)cc4)c3=N)Oc3ccc4ccccc4c32)c1 (stereo unspecified),4%,.,.,.,.,.
Cc1cccc(NC(=O)CSc2nnc(-c3ccco3)c(-c3ccco3)n2)c1,5%,-94*,18µM*,0%,22,?
COC(=O)c1cc(CNC(=O)CCCSc2ccccc2)ccc1OC,8%,15,?,2%,0,-20%
COCCn1c(=O)c(-c2ccc(F)cc2)nc2cnc(N(C)C)nc21,.,.,-14%,.,.,-13%
S=C1SCN(Cc2cccs2)CN1Cc1cccs1,.,0,23µM*,.,.,?
CC(C)c1ncc(CO)n1Cc1c(Cl)cccc1Cl,.,3,?,.,.,?

# Screening data (PubChem BioAssay)
